Source: PubChem BioAssay (The Scripps Research Institute Molecular Screening Center)
DAX1 inh-1 = DAX1 (NR0B1) inhibitors, primary screen, cell-based, HEK293, Gal4-DAX1, luciferase luminescence | Nuclear receptor subfamily 0 group B member 1 (Homo sapiens), P51843 | HEK293 Gal4-DAX1 luciferase reporter | inhibition, % at 6.75 µM | actives 0.99% (n = 340,000) | AID 504766, 2011;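 active means inhibition above the mean over all tested compounds plus 3 SD, cut at about 4.2% in these data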;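 further: 0% = DAX1-transfected cells with DMSO and 100% = empty-vector control cells with DMSO; inhibition shows as a rise in luminescence from relieved DAX1 repression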
Target sequence (P51843 207-470 limits assumed): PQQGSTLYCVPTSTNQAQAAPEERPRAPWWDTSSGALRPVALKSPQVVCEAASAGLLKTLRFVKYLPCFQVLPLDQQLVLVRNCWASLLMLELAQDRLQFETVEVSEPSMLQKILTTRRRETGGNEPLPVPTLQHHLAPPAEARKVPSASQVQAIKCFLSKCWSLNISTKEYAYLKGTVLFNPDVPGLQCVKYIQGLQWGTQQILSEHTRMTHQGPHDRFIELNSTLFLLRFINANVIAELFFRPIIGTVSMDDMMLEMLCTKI
hcDAF-12 act = H. contortus DAF-12 nuclear receptor activators, primary screen, cell-based, luminescence, HEK293, lit1-tk-luc reporter | activation, % at 6.8 µM | HEK293 hcDAF-12 lit1-tk-luc reporter; 0% DMSO, 100% Δ7-dafachronic acid | actives 1.4% (n = 370,000) | AID 652067, 2013;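 active means activation above the mean of all tested compounds plus 3 SD, cut at about 5.5% in these data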;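 further: 100% = response to 3 µM Δ7-dafachronic acid high control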
DAX1 inh-2 = DAX1 (NR0B1) inhibitors on StAR promoter, primary screen, cell-based, luminescence, SF-1 (NR5A1), full-length DAX-1. HEK293T StAR-luciferase reporter, SF-1/DAX-1 repression relief. inhibition, % at 6.8 µM. actives 1.1% (n = 370,000). AID 652010, 2013;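 active means inhibition above the mean over all tested compounds plus 3 SD, cut at about 3.6% in these data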;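 further: 0% = DAX-1 cells with DMSO and 100% = cells lacking DAX-1 with DMSO; higher inhibition means more luminescence from relief of DAX-1 repression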
ssDAF12 agonist = S. stercoralis DAF-12 nuclear receptor activators, primary screen, cell-based, luminescence, HEK293, GRIP1 co-expression, lit1-tk-luc; Nuclear hormone receptor DAF-12 (Strongyloides stercoralis); HEK293 ssDAF-12/GRIP1 lit1-tk-luc reporter; % of 3 µM dafachronic acid response; activation, % at 6.8 µM; actives 1% (n = 370,000); AID 652126, 2013;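 active means activation above the mean over all tested compounds plus 3 SD, cut at about 0.9% in these data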;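 further: 0% = DMSO-only wells and 100% = 3 µM delta7-dafachronic acid wells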
hgDAF12 agonist = H. glycines DAF-12 receptor agonists, primary screen, cell-based, luminescence, HEK293, GAL4 fusion, UAS-luciferase. actives 1.8% (n = 370,000). HEK293 GAL4-hgDAF12 UAS-luciferase reporter, agonist luminescence; normalized to butyrate control. activation, % at 6.8 µM. AID 687014, 2013;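 active means activation above a cutoff set at the mean of all screened compounds plus 3 SD, cut at about 10% in these data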;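 further: 0% = DMSO wells and 100% = sodium butyrate wells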
* marks the source's active call; other numbers are inactive results; . = no result given. An excerpt weighted towards active compounds, which were near 4.1% of everything screened.

SMILES	DAX1 inh-1	hcDAF-12 act	DAX1 inh-2	ssDAF12 agonist	hgDAF12 agonist
COc1ccc(/C=N/NC(=O)c2ccncc2)cc1COc1ccc(NC(C)=O)cc1	.	-2	0	-1	-2
COc1cccc(NC(=O)C2(C)CCN2C(=O)CCc2ccc(Cl)cc2Cl)c1 (configuration not stated)	.	-2	0	1.6*	0
COc1cc(/C=N/N=C(\N)c2nonc2N)ccc1O	2	0	2	-1	8
CCOC(=O)N1CCN(C(=O)C[C@@H]2C[C@@]3(C(=O)OCC)CCCC=C3N(Cc3ccccc3)C2=O)CC1	.	-1	0	-1	0
Cc1c(C(=O)NNC(=O)c2ccccc2O)oc2ccccc12	-1	5.8*	2	1	7
COc1ccc(OCCOC(=O)CNC(=O)c2ccc(Cl)cc2Cl)cc1	2	-1	1	-1	4
O=[N+]([O-])c1cccc(C=NN2CCCCCC2)c1	1	3	2	-1	11*
COC(=O)[C@]12C[C@H](CC(=O)NCCCN3CCCC3=O)C(=O)N(Cc3ccco3)C1=C[C@H](C(C)(C)C)O[C@@H]2C	.	0	-1	-1	1
c1ccc(-c2nc(-c3cccnc3)n[nH]2)cc1	.	1	0	-1	7
COc1cc([N+](=O)[O-])cc(/C=N/NC(=O)Cn2nc(C)cc2C)c1O	1	-2	0	-2	-1
CS(=O)(=O)N(CC(=O)N1CCCCC1)Cc1ccccc1	5.0*	0	0	-1	-1
CCCCNC(=O)Nc1nnc(-c2ccc(OCC)cc2)o1	5.5*	1	0	-1	1
CCn1c(=O)c(C(=O)Nc2ccccc2C)c(O)c2ccccc21	1	4	0	1.4*	3
Cc1ccc(C(=O)OCC(=O)Nc2cc(C(C)(C)C)no2)c(C)c1	1	-1	3.6*	-1	-1
CCN(CC)CCCn1c2c(c(SCC(=O)Nc3cc(C)cc(C)c3)nc1=O)CCC2	0	0	4.4*	-1	-1
Cc1n[nH]c(=S)n1/N=C/c1ccc(OCc2ccc(Cl)cc2)cc1	3	2	1	-1	13*
CCn1c(COc2ccccc2)nnc1SCC(=O)Nc1ccc(Oc2ccccc2)cc1	.	0	-1	-2	-1
CCCS/C(N)=N/N=C/c1cc(C)ccc1O	3	4	2	1	11*
O=C1CCC(=O)c2oc3ccccc3c2N1	-1	-1	0	-1	1
COc1ccc(-c2csc(NC(=O)c3nc(-c4ccccc4)oc3C)n2)cc1	0	-1	0	0	1
Cc1cc(C2=NNC(=NC3CCCCC3)SC2)c(C)n1-c1c(C)n(C)n(-c2ccccc2)c1=O	0	1	-1	-2	-1
CC(O)CNC(=O)C1CCN(Cc2ccc(OCc3ccccc3)cc2)CC1 (configuration not stated)	4	0	1	-1	7
Cn1ccsc1=NC(=O)c1cc(S(=O)(=O)N2CCOCC2)ccc1F	0	0	-2	-1	-1
Cn1c(=NC(=O)c2ccc(S(=O)(=O)N3CCCc4ccccc43)cc2)sc2cc(S(C)(=O)=O)ccc21	1	0	0	-2	-3
COC(=O)c1cc(-c2cccc(OCc3ccccc3)c2)c(=O)n2c1CCC2	.	-2	-1	-1	0
SMILES	DAX1 inh-1	hcDAF-12 act	DAX1 inh-2	ssDAF12 agonist	hgDAF12 agonist
CN(C(=O)COC(=O)c1cccnc1Cl)C1CCCCC1	1	3	4.5*	0	4
CC(C)CNS(=O)(=O)/C=C/c1ccccc1CNC(=O)OC(C)(C)C	.	-3	-2	-1	-1
NC(=O)CSc1nnc(-c2cccs2)n1Cc1ccco1	5.5*	-1	0	-2	-1
COc1ccc(N=c2cc(-c3ccc(OC)cc3)oc3ccccc23)cc1	2	0	0	1.0*	8
O=C(COC(=O)CCS(=O)(=O)c1ccc(Cl)cc1)Nc1ncc(Cl)cc1Cl	4.8*	0	0	0	-1
Cc1cccc(-c2cccc3c4c([nH]c23)[C@@H]2C[C@H](N(C)C(=S)Nc3ccc(C#N)cc3)[C@H]([C@H](C)O)CN2CC4)c1	.	1	0	-1	0
O=c1oc2ccccc2cc1-c1ccccc1	6.0*	0	1	0	6
CC1CCN(C(=O)CSCC(=O)Nc2nc(-c3cccs3)cs2)CC1	0	4	2	-1	5
COc1ccc(NC(=O)CSc2nnc(-c3ccc(F)cc3)o2)cn1	2	1	4.0*	0	9
Cc1ccc2c(C)c(C(=O)N3CCN(Cc4ccc5c(c4)OCO5)CC3)oc2c1C	0	5.8*	2	0	10
CC(C)C[C@H]1CNC(=S)N1C[C@H]1CCCN1C[C@H](Cc1ccccc1)N1C[C@H](Cc2ccc(O)cc2)N(CC2CCCCC2)C1=S	.	0	3.8*	-1	1
Cc1ccc(S(=O)(=O)NCCCc2ccc3c(c2)[C@]2(CCC[C@@H](OCc4ccccc4)[C@@H]2NC(=O)CCc2ccccc2)C(=O)N3Cc2ccccc2)cc1	.	0	0	-1	2
COc1ccc(C2OCC(C)([N+](=O)[O-])CO2)cc1 (configuration not stated)	0	-1	-1	-1	3
CN(C)C(=O)c1cccc(COc2ccc(N3C(N)=NC(N)=NC3(C)C)cc2Cl)c1	-2	-2	-4	-2	-12
CC(OC(=O)c1cc[n+]([O-])cc1)C(=O)NCc1ccccc1 (configuration not stated)	4.7*	0	-1	-1	3
COc1ccc2cc(CCNC(=O)c3cc4ccccc4o3)c(=O)[nH]c2c1	-1	-1	-3	-1	-3
COc1cc(C(=O)O/N=C(\N)c2cccc([N+](=O)[O-])c2)cc(OC)c1OC	5.1*	0	0	-1	0
O=C1CCCC2=C1C(c1ccc(OS(=O)(=O)c3ccc(Cl)cc3)cc1)C1=C(CCCC1=O)O2	7.2*	-1	0	-1	-1
Cc1ccc(-c2nc3c(Cl)cc(Cl)cc3c(=O)n2O)cc1	1	6.0*	0	0	0
COc1ccccc1N=Nc1c(O)[nH]c2ccc(Br)cc12	1	6.4*	0	1.0*	2
O=C(N/N=C/c1ccc([N+](=O)[O-])cc1)c1[nH]ncc1Br	4.7*	0	2	0	9
O=C(Nc1ccccc1C(=O)NCCc1ccccc1)c1ccco1	2	5	1	0	11*
O=c1oc2ccccc2cc1-c1nc(-c2cccs2)cs1	2	6.1*	1	0.9*	4
CCNc1c(NC(=O)C2CCC(C)CC2)c(=O)oc2ccccc12 (configuration not stated)	-2	-1	0	-1	1
